Autofluor counter: compound fluorescence in toxin protease inhibitor counterscreen. compound autofluorescence counterscreen, microsphere flow cytometry; stronger effect = higher value. fluorescence intensity (no concentration beside the values). hit rate 3.1% among 360,000; in the data active = fluorescence intensity above about 16000; inconclusive = no clear call, values can overlap the other calls
Anthrax LF prot: inhibitors of Bacillus anthracis lethal factor protease | hit rate 0.12% among 360,000 | multiplex microsphere protease cleavage assay, LF | inhibition, % at 10 µM | P15917
BoNT F protease: inhibitors of Botulinum neurotoxin F light chain protease; AID 588497; inhibition, % at 10 µM; Multiplex microsphere protease cleavage assay, flow cytometry; hit rate 0.22% among 360,000; in the data active = inhibition above about 35%, passing the limit was not always enough; inconclusive = no clear call, values can overlap the other calls
BoNT A protease: BoNT A light chain protease inhibition; multiplex microsphere protease substrate cleavage, flow cytometry; hit rate 0.17% among 360,000; AID 588499; inhibition, % at 10 µM
MazF activator: activators of E. coli MazEF toxin-antitoxin RNase | hit rate 0.32% among 350,000 | activation, % at 20 µM | P0AE70 | FAM/BHQ RNA-DNA oligo cleavage fluorescence, 5 h; in the data active = activation above about 50%
Target sequence (P0AE70 whole entry, looked up): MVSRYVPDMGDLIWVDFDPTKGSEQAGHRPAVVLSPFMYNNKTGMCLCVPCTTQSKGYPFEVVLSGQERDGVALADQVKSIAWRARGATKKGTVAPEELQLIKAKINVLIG
BoNT-A LC CP1: blocks botulinum neurotoxin A light chain protease. multiplex microsphere protease assay, flow cytometry. shares compounds with BoNT F protease. inhibition, % at 10 µM. hit rate 3% among 720; in the data active = inhibition above about 32%
BoNT-F LC CP1: inhibitors of Botulinum neurotoxin F light chain protease | shares compounds with BoNT F protease | multiplex microsphere protease cleavage assay, flow cytometry | inhibition, % at 10 µM | 720 tested, under 10 active; call rule not given here
Anthrax LF CP1: Bacillus anthracis lethal factor protease inhibition; shares compounds with BoNT F protease; multiplex microsphere protease cleavage assay, LF; inhibition, % at 10 µM; 720 tested, under 10 active; call rule not given here
Hits are given with their value; – = inactive; ? = inconclusive; · = no result given. In the library only some 3.7% were active in any assay of this set; here they are far more common. Cut-off read from the data, not from the text of the source, unless noted: active = inhibition above about 30%; inconclusive = no clear call, values can overlap the other calls; inactive = below that.

SMILES	Autofluor counter	Anthrax LF prot	BoNT F protease	BoNT A protease	MazF activator	others
Clc1ccccc1-c1nnc2n1CCCCC2	–	37	–	–	–	BoNT-A LC CP1=–;BoNT-F LC CP1=–;Anthrax LF CP1=–
CNc1ccccc1-c1nc2ccccc2n(C)c1=O	–	–	?	–	–
CCN(C(=O)c1ccc(C)c(Br)c1)c1ccccc1	–	–	60	–	–	BoNT-A LC CP1=–;BoNT-F LC CP1=–;Anthrax LF CP1=–
CC1OC(COCc2ccccc2)Cc2[nH][nH]c(=O)c21 (stereo not drawn)	–	–	–	–	·
COc1cc(NC(=O)COC(=O)CNC(=O)C23CC4CC(CC(C4)C2)C3)cc(OC)c1	–	–	–	–	–
O=C(NC(=S)Nc1cnc2ccccc2c1)c1ccccc1	–	–	–	–	–
Cc1cccc(NC(=O)c2ccc(NCC3CCCO3)c([N+](=O)[O-])c2)n1 (stereo not drawn)	–	–	–	–	–
O=C(Nc1ccc(F)cc1)Nc1cccc(Br)c1	–	32	?	–	–	BoNT-A LC CP1=–;BoNT-F LC CP1=–;Anthrax LF CP1=–
CCCCN(C)CCNC(=O)c1c[nH]c2ccc(S(=O)(=O)N(CC)CC)cc2c1=O	20963	–	–	–	–
O=c1c(Cl)c2oc3ccccc3nc-2c2ccccc12	–	–	–	47.2	–	BoNT-A LC CP1=31.7;BoNT-F LC CP1=–;Anthrax LF CP1=–
Cc1nc(-c2ccccc2)sc1-c1n[nH]c(=S)n1C	?	–	54	30	–	BoNT-A LC CP1=–;BoNT-F LC CP1=–;Anthrax LF CP1=–
COc1ccc([C@H]2N[C@]3(CCCN(CC4CCCCC4)C3=O)[C@H]3C(=O)N(Cc4ccccc4)C(=O)[C@@H]23)cc1	–	–	–	–	–
O=S(=O)(NCCC(c1ccc(F)cc1)c1ccco1)c1ccccc1 (stereo not drawn)	–	–	–	–	–
Cc1cc(S(=O)(=O)NCCN(C)C)c(C)s1	22830	–	–	–	–
CCc1nc2ccc(C(=O)N3CCN(C(=O)c4ccco4)CC3)cn2c1N(CC)Cc1cccc(Br)c1	–	–	–	–	·
COc1ccc(NS(=O)(=O)c2cc(C(=O)NNC(=O)c3ccncc3)ccc2OC)c(OC)c1	–	–	–	–	–
CCN(CC)c1ncnc2c1ncn2[C@H]1CN(Cc2ccc(OC)cc2)C[C@@H](CO)O1	–	–	–	–	·
CC(=O)c1c(C)[nH]c(C(=O)Nc2ccc(F)cc2F)c1C	–	–	–	–	–
Cc1ccsc1C(=O)OCc1nc2ccsc2c(=O)[nH]1	–	–	–	–	–
COc1ccc(S(=O)(=O)N2CCCCCC2)cc1N(C)S(=O)(=O)c1ccc(Cl)cc1	–	–	37	–	–	BoNT-A LC CP1=–;BoNT-F LC CP1=–;Anthrax LF CP1=–
O=C(Nc1ccc(O)cc1C(=O)O)c1ccc2c(c1)C(=O)N(Cc1ccco1)C2=O	–	–	35	–	–	BoNT-A LC CP1=–;BoNT-F LC CP1=–;Anthrax LF CP1=–
Cc1cc(C)c2cc3c(N)c(C(=O)N4CCOCC4)sc3nc2c1	–	–	–	–	–	BoNT-A LC CP1=–;BoNT-F LC CP1=–;Anthrax LF CP1=–
Cc1nn(Cc2ccc(Cl)cc2Cl)c(C)c1NC(=O)CCl	19112	–	–	?	–
O=C1CCCC2=C1C1(CCCC1)N=C(Nc1nc3ccccc3s1)N2	–	–	–	–	–
CCN(CC)C(=O)c1ccc2sc([C@@H]3O[C@H](CO)[C@H](O)[C@H](O)[C@H]3O)nc2c1	–	–	–	–	·
SMILES	Autofluor counter	Anthrax LF prot	BoNT F protease	BoNT A protease	MazF activator	others
O=C(CCN1CCOCC1)c1ccc(Cl)cc1	–	–	42	–	–	BoNT-A LC CP1=–;BoNT-F LC CP1=–;Anthrax LF CP1=–
Cc1noc(C)c1S(=O)(=O)N(C)C[C@H]1Oc2c(NC(=O)Nc3ccc(C(F)(F)F)cc3)cccc2C(=O)N([C@H](C)CO)C[C@@H]1C	–	–	–	–	–
O=C(Nc1cccc(O)c1)c1cccc(S(=O)(=O)Nc2cccc(O)c2)c1	–	–	–	–	–	BoNT-A LC CP1=–;BoNT-F LC CP1=–;Anthrax LF CP1=–
O=C(Nc1cccc(OC(F)(F)F)c1)c1cccc2c(-c3cccnc3)coc12	–	–	–	–	·
C/C(CCc1ccc2c(c1)OCO2)=N\NC(=O)c1ccccc1	–	–	–	–	–
COc1ccc(/C(O)=C/c2nc3ccccc3n(-c3ccccc3)c2=O)cc1	–	–	37	–	–	BoNT-A LC CP1=–;BoNT-F LC CP1=–;Anthrax LF CP1=–
Cc1coc(NC(=O)CSc2nc(-c3ccc(Cl)cc3)cc(C(F)(F)F)c2C#N)n1	16407	–	–	–	–
Cc1ccc2c(n1)sc1c(-c3ccc(Br)cc3)c(C#N)c(N)nc12	?	–	–	44	–	BoNT-A LC CP1=–;BoNT-F LC CP1=–;Anthrax LF CP1=–
CC(C)OC(=O)C(C)Nc1ccc(F)c(Cl)c1 (stereo not drawn)	–	–	40	–	–	BoNT-A LC CP1=–;BoNT-F LC CP1=–;Anthrax LF CP1=–
COc1cccc(C2CC(c3ccccc3)=NN2S(=O)(=O)c2ccc(C)cc2)c1OC (stereo not drawn)	32220	32	55	39	–	BoNT-A LC CP1=–;BoNT-F LC CP1=–;Anthrax LF CP1=–
C[C@H]1CN(CCc2ccccc2)C(=O)[C@@H]1CC(=O)Nc1ccccc1	–	–	–	–	–
COc1ccccc1N1CCN(Cc2ccc(OC)c(OC)c2OC)CC1	?	–	–	–	–
Clc1cccc(-c2nc3ccc(Cl)cn3c2Cc2ccsc2)c1	–	–	–	–	·
O=C(Nc1cccc2ncccc12)c1ccc([N+](=O)[O-])o1	–	–	–	–	–
Nc1cc(S(=O)(=O)N2CCOCC2)ccc1N1CCOCC1	–	–	–	–	–
O=C(c1ccccc1)N1CCN(c2ccc(N3CCOCC3)nn2)CC1	?	–	–	–	–
Cc1ccc2c(c1)C(=O)N1c3cc(C)c(C)cc3NC(=O)C1C(=O)N2 (stereo not drawn)	–	–	–	–	·
COc1ccccc1Oc1ncnc2sccc12	–	–	37	–	–	BoNT-A LC CP1=–;BoNT-F LC CP1=–;Anthrax LF CP1=–
CCNc1nc(NCC)nc(OCCNS(=O)(=O)c2cc(C)ccc2C)n1	21064	–	–	?	–
N#Cc1cccc(OC(=O)C2CCN(C(=O)c3ccc(F)cc3)CC2)c1	–	–	–	–	–
CC(=O)Nc1ccc(NC(=O)C(C)Oc2ccc(C)nc2[N+](=O)[O-])cc1 (stereo not drawn)	–	–	–	–	–
COc1ccc(CCNC(=O)c2ccc(N3CCCC3=O)cc2)cc1OC	21331	–	–	–	–
O=C(CC[C@H]1O[C@@H](n2cnc3c(NC(=O)c4ccccc4)ncnc32)[C@H](O)[C@@H]1O)NCC1CCCCC1	–	–	–	–	·
COC(=O)c1ccccc1Oc1cc(C(F)(F)F)nc(-c2ccccn2)n1	–	–	?	–	–
O=[N+]([O-])c1ccc(N(c2ccccc2)c2ccccc2)cc1	21531	46.7	–	58.2	–	BoNT-A LC CP1=–;BoNT-F LC CP1=–;Anthrax LF CP1=–
CC(C)c1ccc(S(=O)(=O)c2cnc(=S)[nH]c2N)cc1	–	–	37	–	–	BoNT-A LC CP1=–;BoNT-F LC CP1=–;Anthrax LF CP1=–
CCOC(=O)c1sc2nc(-c3ccco3)c3c(c2c1N)CC(C)(C)OC3	–	–	–	33	–	BoNT-A LC CP1=–;BoNT-F LC CP1=–;Anthrax LF CP1=–

Screening data (PubChem BioAssay)
